# According to PubChem BioAssay (Tox21):
# “And” between values parts separate entries of the source, which are not always exact repeats. Equal entries are not always repeated. Records with an inconclusive call do not appear. A call without a number means that no potency is given here. The source made the active and inactive calls. Unless noted, calls come from the whole dose curve; as a rule, active = well fitted curve in the direction sought with a large enough effect in the repeat runs; inconclusive = weak or mixed curves; inactive = no such curve, though single readings can be large; an effect the other way counts as inactive or inconclusive.
# Experiments:
# [1] = target: Aryl hydrocarbon receptor (Homo sapiens) (UniProt P35869); assay: qHTS assay to identify small molecule that activate the aryl hydrocarbon receptor (AhR) signaling pathway (AID 743085); note: nearly all actives have a fitted effect of over 15% in size; note: potency is the fitted concentration of half-maximal effect;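 for activation: HG2L7.5c1 human HepG2 liver cells with stably integrated DRE-driven firefly reporter; series mostly up to about 70 µM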
# How it was run: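 Steps: seed HepG2-AhR-luc cells; allow 5 h at 37C; pin-transfer test compound or vehicle; incubate 24 h at 37C; add viability dye (30 min, 37C) and read fluorescence; add luciferase substrate (30 min, RT) and read luminescence.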
# [2] = qHTS assay to identify small molecule that activate the aryl hydrocarbon receptor (AhR) signaling pathway - cell viability counter screen (AID 743086);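 note: HepG2 liver cells carrying the AhR DRE luciferase reporter; series mostly up to about 70 µM; nearly all actives have a fitted effect of over 45% in size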
# How it was run: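 HepG2-AhR-luc (HG2L7.5c1) cells, 4000/well, were preincubated 5 h at 37C, exposed to compound in qHTS format for 24 hr at 37C, then given CellTiter-Fluor for 30 min; viability was read as fluorescence in the reporter wells.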
# [3] = target: Peroxisome proliferator-activated receptor gamma (Homo sapiens) (UniProt P37231); assay: qHTS assay to identify small molecule agonists of the peroxisome proliferator-activated receptor gamma (PPARg) signaling pathway (AID 743094; active = well fitted activation curve with a large enough effect in the signal ratio in the repeat runs, not every such curve was filed as active; the % refers to the signal ratio)
# How it was run: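 Agonist activity was taken from a beta-lactamase reporter (FRET substrate, 1 h at room temperature) in HEK293H cells carrying a PPARg UAS-bla construct. Compounds in DMSO were incubated 17 h at 37C after a 5 h cell pre-incubation.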
# [4] = target: Peroxisome proliferator-activated receptor gamma (Homo sapiens) (UniProt P37231); assay: qHTS assay to identify small molecule antagonists of the peroxisome proliferator-activated receptor gamma (PPARg) signaling pathway (AID 743191; calls by dose curve; note: series mostly up to about 63 µM; nearly all actives have a fitted effect of over 30% in size)
# How it was run: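 GeneBLAzer PPARg UAS-bla HEK293H cells carrying a UAS-driven beta-lactamase reporter were plated at 3000 cells/well, preincubated 5 h at 37C, then given compound for 17 h at 37C; LiveBLAzer B/G FRET substrate was read after 1 h at room temperature.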
# [5] = qHTS assay to identify small molecule antagonists of the peroxisome proliferator-activated receptor gamma (PPARg) signaling pathway - cell viability counter screen (AID 743194); settings: Potency: co-treated with 50 nM rosiglitazone; note: nearly all actives have a fitted effect of over 55% in size
# How it was run: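 PPARg-UAS-bla HEK293H cells were plated, rested 5 h at 37 C, then treated with compounds plus rosiglitazone (50 nM final) for 17 h at 37 C; viability was then read by CellTiter-Glo luminescence after 30 min at room temperature.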
# [6] = qHTS assay for small molecule agonists of the antioxidant response element (ARE) signaling pathway - cell viability counter screen (AID 743203; calls by dose curve; note: nearly all actives have a fitted effect of over 55% in size)
# How it was run: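 Viability counter screen: CellTiter-Glo luminescence, read after 30 min at room temperature, in ARE-bla HepG2 wells. Compound exposure lasted 16 h at 37C/5% CO2, following a 5 h pre-incubation of the cells after plating.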
# [7] = qHTS assay for small molecule activators of the heat shock response signaling pathway (AID 743210; active = well fitted activation curve with a large enough effect in the signal ratio in the repeat runs, with a control signal flat, not every such curve was filed as active; the % refers to the signal ratio;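 note: HeLa cells with beta-lactamase reporter driven by heat shock elements; series mostly up to about 63 µM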)
# How it was run: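 Activation of heat shock element-controlled beta-lactamase expression is measured in HeLa cells by LiveBLAzer FRET fluorescence, with compound exposure lasting 5 h at 37 C and substrate loading 2.5 h at room temperature.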
# [8] = qHTS assay to identify small molecule agonists of the peroxisome proliferator-activated receptor delta (PPARd) signaling pathway - cell viability counter screen (AID 743211); note: nearly all actives have a fitted effect of over 55% in size
# How it was run: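 Viability of GeneBLAzer PPARd UAS-bla HEK293H cells was assessed after 17 h compound incubation at 37C, using CellTiter-Glo reagent added after the reporter read and luminescence recorded 30 min later.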
# [9] = target: Peroxisome proliferator-activated receptor delta (Homo sapiens) (UniProt Q03181); assay: qHTS assay to identify small molecule agonists of the peroxisome proliferator-activated receptor delta (PPARd) signaling pathway (AID 743212; calls by dose curve)
# How it was run: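 Cells expressing a UAS-driven beta-lactamase reporter (PPARd-bla HEK293H) were given test compounds after a 5 h settle and kept at 37 C. Reporter activity was then measured as FRET fluorescence using LiveBLAzer B/G substrate.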
# [10] = target: Peroxisome proliferator-activated receptor delta (Homo sapiens) (UniProt Q03181); assay: qHTS assay to identify small molecule antagonists of the peroxisome proliferator-activated receptor delta (PPARd) signaling pathway (AID 743215; active = well fitted inhibition curve with a large enough effect in the signal ratio in the repeat runs, not every such curve was filed as active; the % refers to the signal ratio;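 note: cells stimulated with agonist L165041 at 300 nM final during compound exposure; series mostly up to about 62 µM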)
# How it was run: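 Agonist L165041 (300 nM final) added with compound to PPARd-bla HEK293H UAS-bla reporter cells; 17 h incubation at 37 C. Read-out: LiveBLAzer FRET substrate, 2 h at room temperature, fluorescence intensity.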
# [11] = target: Bile acid receptor (Homo sapiens) (UniProt Q96RI1); assay: qHTS assay to identify small molecule antagonists of the farnesoid-X-receptor (FXR) signaling pathway (AID 743217; active = well fitted inhibition curve with a large enough effect in the signal ratio in the repeat runs, not every such curve was filed as active; the % refers to the signal ratio)
# How it was run: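 Antagonist mode: chenodeoxycholic acid at 50 uM final stimulates a UAS-driven beta-lactamase reporter in HEK 293T FXR-bla cells during 16 h, 37C compound exposure. Read-out is FRET substrate fluorescence after 2 h at room temperature.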
# [12] = qHTS assay to identify small molecule agonists of the farnesoid-X-receptor (FXR) signaling pathway - cell viability counter screen (AID 743218); note: nearly all actives have a fitted effect of over 45% in size
# How it was run: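 Viability counter screen in the same wells: CellTiter-Glo luminescence, 30 min room-temperature incubation, measured after the beta-lactamase read. Cells were GeneBLAzer FXR-UAS-bla HEK 293T, compound-treated 16 h at 37C.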
# [13] = target: Bile acid receptor (Homo sapiens) (UniProt Q96RI1); assay: qHTS assay to identify small molecule agonists of the farnesoid-X-receptor (FXR) signaling pathway (AID 743220; active = well fitted activation curve with a large enough effect in the signal ratio in the repeat runs, not every such curve was filed as active; the % refers to the signal ratio)
# How it was run: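 FXR-UAS-bla HEK 293T cells carrying a UAS-driven beta-lactamase reporter were plated for 5 h at 37C/5% CO2, then exposed to DMSO-dissolved Tox21 10K compounds for 16 h at 37C. A LiveBLAzer B/G FRET substrate was loaded for 2 h at room temperature before fluorescence reading.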
# [14] = qHTS assay to identify small molecule antagonists of the farnesoid-X-receptor (FXR) signaling pathway - cell viability counter screen (AID 743221; active = well fitted cell-killing curve with a large enough effect in the repeat runs, not every such curve was filed as active; note: nearly all actives have a fitted effect of over 50% in size)
# How it was run: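 Quantitative HTS of the Tox21 10K library run in parallel with the beta-lactamase reporter read. HEK 293T cells carrying a UAS-driven bla reporter got compound and 50 uM CDCA (final) for 16 h; ATP-based luminescence followed.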
# [15] = target: Vitamin D3 receptor (Homo sapiens) (UniProt P11473); assay: qHTS assay to identify small molecule agonists of the vitamin D receptor (VDR) signaling pathway (AID 743222; calls by dose curve)
# How it was run: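 Agonist mode, beta-lactamase reporter: fluorescence from LiveBLAzer B/G FRET substrate (2 h, room temperature) read after 16 h compound treatment at 37 C of VDR-bla cells, which were pre-incubated 4 h after seeding.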
# [16] = target: Vitamin D3 receptor (Homo sapiens) (UniProt P11473); assay: qHTS assay to identify small molecule antagonists of the vitamin D receptor (VDR) signaling pathway (AID 743223; active = well fitted inhibition curve with a large enough effect in the signal ratio in the repeat runs, not every such curve was filed as active; the % refers to the signal ratio)
# How it was run: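 Fluorescence from LiveBLAzer B/G FRET substrate, read after 2 h at room temperature, reflects beta-lactamase reporter activity in VDR-bla cells treated 16 h at 37C with compounds and agonist 1alpha,25-dihydroxyvitamin D3 (3 nM final).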
# [17] = qHTS assay to identify small molecule agonists of the vitamin D receptor (VDR) signaling pathway - cell viability counter screen (AID 743224); note: series mostly up to about 63 µM; nearly all actives have a fitted effect of over 50% in size
# How it was run: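 Counter screen run in the same wells as the VDR-bla reporter assay: CellTiter-Glo luminescence, 30 min at room temperature, after 16 h compound treatment at 37C of cells pre-plated for 4 h.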
# [18] = qHTS assay for small molecule activators of the heat shock response signaling pathway - cell viability counter screen (AID 743209); note: nearly all actives have a fitted effect of over 50% in size
# How it was run: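 Cytotoxicity counter screen run in the same wells as the heat-shock bla reporter assay: HeLa HSE-bla cells, 5 h compound exposure at 37 C, viability read by CellTiter-Glo luminescence.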
# [19] = qHTS assay to identify small molecule antagonists of the peroxisome proliferator-activated receptor delta (PPARd) signaling pathway - cell viability counter screen (AID 743213); note: nearly all actives have a fitted effect of over 50% in size
# How it was run: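 HEK293H PPARd UAS-bla cells, 5 h pre-incubation, compound + L165041 300 nM final, 17 h 37 C; B/G FRET substrate 2 h RT; then CellTiter-Glo 30 min RT, luminescence.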
# [20] = qHTS assay for small molecule agonists of the antioxidant response element (ARE) signaling pathway (AID 743202; active = well fitted activation curve with a large enough effect in the signal ratio in the repeat runs, not every such curve was filed as active; the % refers to the signal ratio)
# How it was run: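 Steps: seed ARE-bla HepG2 cells (2,000/well); incubate 5 h at 37 C; add compounds by pin tool; incubate 16 h at 37 C; add FRET substrate; read fluorescence after 2 h at RT.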
# Peroxisome proliferator-activated receptor delta (Homo sapiens), sequence (Q03181 whole entry, looked up): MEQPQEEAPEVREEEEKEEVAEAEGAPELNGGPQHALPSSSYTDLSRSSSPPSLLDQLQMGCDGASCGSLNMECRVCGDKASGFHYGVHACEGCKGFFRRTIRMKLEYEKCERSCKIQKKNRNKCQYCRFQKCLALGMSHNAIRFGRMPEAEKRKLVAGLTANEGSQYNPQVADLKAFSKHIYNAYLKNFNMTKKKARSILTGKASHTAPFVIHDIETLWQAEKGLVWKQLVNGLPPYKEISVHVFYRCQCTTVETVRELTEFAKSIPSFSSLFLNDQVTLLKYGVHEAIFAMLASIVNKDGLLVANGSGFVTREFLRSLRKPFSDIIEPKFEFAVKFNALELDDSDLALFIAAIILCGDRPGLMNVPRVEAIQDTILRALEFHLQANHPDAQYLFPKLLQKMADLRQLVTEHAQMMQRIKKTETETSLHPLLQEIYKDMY
# Bile acid receptor (Homo sapiens), sequence (Q96RI1 whole entry, looked up): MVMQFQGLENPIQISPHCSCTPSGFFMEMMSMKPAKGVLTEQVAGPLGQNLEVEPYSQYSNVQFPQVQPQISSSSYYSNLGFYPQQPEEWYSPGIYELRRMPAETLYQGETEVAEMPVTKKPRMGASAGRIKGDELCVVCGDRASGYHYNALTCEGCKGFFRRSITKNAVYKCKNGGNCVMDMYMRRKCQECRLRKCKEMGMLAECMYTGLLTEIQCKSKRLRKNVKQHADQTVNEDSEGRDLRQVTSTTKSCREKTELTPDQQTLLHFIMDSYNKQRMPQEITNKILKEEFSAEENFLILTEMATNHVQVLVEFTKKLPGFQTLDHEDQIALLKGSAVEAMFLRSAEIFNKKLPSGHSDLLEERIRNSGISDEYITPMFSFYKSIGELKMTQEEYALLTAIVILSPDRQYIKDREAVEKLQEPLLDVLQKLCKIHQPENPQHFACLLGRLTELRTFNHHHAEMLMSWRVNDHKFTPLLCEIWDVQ
# Peroxisome proliferator-activated receptor gamma (Homo sapiens), sequence (P37231 whole entry, looked up): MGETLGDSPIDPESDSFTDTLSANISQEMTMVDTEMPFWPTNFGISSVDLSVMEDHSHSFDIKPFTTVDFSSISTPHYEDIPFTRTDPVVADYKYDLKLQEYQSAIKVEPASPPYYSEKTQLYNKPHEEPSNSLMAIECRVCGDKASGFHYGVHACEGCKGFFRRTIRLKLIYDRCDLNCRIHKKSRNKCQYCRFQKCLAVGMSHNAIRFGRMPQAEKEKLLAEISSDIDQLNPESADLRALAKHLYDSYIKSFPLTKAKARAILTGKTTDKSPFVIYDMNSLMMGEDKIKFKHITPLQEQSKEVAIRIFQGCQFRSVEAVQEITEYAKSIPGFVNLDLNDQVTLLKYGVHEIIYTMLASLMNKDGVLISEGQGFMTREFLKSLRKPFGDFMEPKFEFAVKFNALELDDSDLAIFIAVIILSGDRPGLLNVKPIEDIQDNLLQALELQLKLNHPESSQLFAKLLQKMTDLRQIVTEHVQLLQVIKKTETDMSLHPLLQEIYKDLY
# Vitamin D3 receptor (Homo sapiens), sequence (P11473 whole entry, looked up): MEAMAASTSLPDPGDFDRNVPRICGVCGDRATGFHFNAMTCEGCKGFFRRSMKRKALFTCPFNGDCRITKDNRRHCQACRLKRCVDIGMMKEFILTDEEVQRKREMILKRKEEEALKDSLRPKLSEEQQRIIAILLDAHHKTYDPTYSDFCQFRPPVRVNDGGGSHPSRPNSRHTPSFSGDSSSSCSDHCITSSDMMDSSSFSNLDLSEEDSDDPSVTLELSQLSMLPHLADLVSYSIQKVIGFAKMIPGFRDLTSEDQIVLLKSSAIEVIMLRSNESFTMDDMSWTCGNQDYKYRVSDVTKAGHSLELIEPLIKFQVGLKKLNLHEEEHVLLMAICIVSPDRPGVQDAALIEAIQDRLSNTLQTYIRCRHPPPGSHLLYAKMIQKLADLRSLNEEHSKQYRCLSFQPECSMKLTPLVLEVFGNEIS
# Aryl hydrocarbon receptor (Homo sapiens), sequence (P35869 whole entry, looked up): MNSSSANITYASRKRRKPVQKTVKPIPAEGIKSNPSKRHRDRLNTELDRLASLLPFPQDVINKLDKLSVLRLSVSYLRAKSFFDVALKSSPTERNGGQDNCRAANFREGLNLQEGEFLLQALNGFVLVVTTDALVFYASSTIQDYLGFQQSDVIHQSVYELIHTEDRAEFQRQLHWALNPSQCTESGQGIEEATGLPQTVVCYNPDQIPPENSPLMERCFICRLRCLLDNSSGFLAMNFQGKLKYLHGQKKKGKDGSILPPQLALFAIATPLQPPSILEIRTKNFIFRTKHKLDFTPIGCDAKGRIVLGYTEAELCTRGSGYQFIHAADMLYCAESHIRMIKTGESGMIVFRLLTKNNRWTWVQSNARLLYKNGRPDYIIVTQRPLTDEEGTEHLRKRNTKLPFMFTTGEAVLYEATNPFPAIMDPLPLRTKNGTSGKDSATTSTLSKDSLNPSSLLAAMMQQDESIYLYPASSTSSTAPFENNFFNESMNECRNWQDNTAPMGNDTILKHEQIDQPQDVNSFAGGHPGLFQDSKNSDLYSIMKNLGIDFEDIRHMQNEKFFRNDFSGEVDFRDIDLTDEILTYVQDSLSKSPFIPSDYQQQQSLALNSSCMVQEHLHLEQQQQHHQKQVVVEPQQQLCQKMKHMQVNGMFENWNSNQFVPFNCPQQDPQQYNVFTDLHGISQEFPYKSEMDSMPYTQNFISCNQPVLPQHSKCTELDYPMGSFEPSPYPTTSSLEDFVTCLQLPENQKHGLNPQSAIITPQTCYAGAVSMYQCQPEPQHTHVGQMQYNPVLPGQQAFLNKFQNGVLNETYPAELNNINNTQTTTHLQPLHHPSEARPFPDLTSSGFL
SMILES,Potency [1],Potency [2],Potency [3],Potency [4],Potency [5],Potency [6],Potency [7],Potency [8],outcome [9],Potency [10],Potency [11],Potency [12],outcome [13],Potency [14],outcome [15],Potency [16],Potency [17],Potency [18],Potency [19],Potency [20]
CCSCc1ccccc1OC(=O)NC,inactive,inactive,inactive,inactive,inactive,inactive,inactive,inactive,inactive,inactive,inactive,inactive,inactive,inactive,inactive,inactive,inactive,–,–,–
NCCc1cc(O)c(O)cc1O,inactive,inactive,inactive,inactive,inactive,inactive,inactive,inactive,inactive,inactive,–,inactive,–,–,inactive,inactive,–,inactive,inactive,–
CC(C)c1ccc(NC(=O)N(C)C)cc1,68.5 µM (active),inactive,inactive,inactive,inactive,inactive,inactive,–,inactive,inactive,–,inactive,–,inactive,inactive,inactive,inactive,inactive,inactive,–
CCC[N+](CCC)(CCC)CCC,inactive,inactive,inactive,inactive,–,inactive,–,inactive,inactive,inactive,–,inactive,–,inactive,–,–,inactive,inactive,inactive,inactive
CN1C(=O)CN=C(c2ccccc2)c2cc([N+](=O)[O-])ccc21,inactive,inactive,inactive,inactive,–,inactive,inactive,inactive,inactive,inactive,–,inactive,–,inactive,–,–,inactive,inactive,inactive,–
CCOP(=O)(SC(C)CC)N1CCSC1=O (stereo unspecified),inactive,inactive,inactive,inactive,inactive,inactive,inactive,inactive,inactive,inactive,–,inactive,–,inactive,inactive,inactive,inactive,–,inactive,–
Cc1ccc(N)c(C)c1,inactive,inactive,inactive,inactive,inactive,–,inactive,–,inactive,inactive,inactive,inactive,inactive,–,inactive,inactive,–,inactive,inactive,–
CN(C1CCCCC1)C1CCCCC1,inactive,inactive,inactive,inactive,inactive,inactive,inactive,inactive,inactive,inactive,–,inactive,–,inactive,inactive,inactive,inactive,inactive,inactive,–
COCc1cnc(C2=NC(C)(C(C)C)C(=O)N2)c(C(=O)O)c1 (stereo unspecified),inactive,inactive,inactive,inactive,inactive,inactive,inactive,inactive,inactive,–,inactive,inactive,inactive,–,inactive,inactive,inactive,–,inactive,–
CC(C)C1(C)N=C(c2ncccc2C(=O)O)NC1=O (stereo unspecified),inactive,inactive,inactive,inactive,inactive,inactive,inactive,inactive,inactive,inactive,inactive,inactive,inactive,–,inactive,inactive,inactive,–,inactive,–
O=S(=O)(Cl)Cl,inactive,inactive,inactive,inactive,inactive,inactive,inactive,inactive,–,–,–,inactive,–,–,inactive,inactive,inactive,inactive,–,–
CC(C)[C@@H](C(=O)O[C@@H](C#N)c1cccc(Oc2ccccc2)c1)c1ccc(Cl)cc1,inactive,inactive,inactive,inactive,–,inactive,–,inactive,inactive,inactive,–,inactive,–,inactive,–,–,inactive,inactive,inactive,inactive
Nc1cccc2ccccc12,27.5 µM (active) and 27.3 µM (active),inactive,inactive,inactive,–,inactive,inactive,–,inactive,inactive,–,inactive,–,inactive,–,–,–,inactive,inactive,inactive
COC1=CC(=O)O[C@@H](/C=C/c2ccc3c(c2)OCO3)C1,0.414 µM (active),inactive,inactive,inactive,–,inactive,inactive,inactive,inactive,inactive,–,inactive,–,inactive,–,–,inactive,inactive,inactive,–
C[N+](C)(C)CC1CO1 (stereo unspecified),inactive,inactive,inactive,inactive,–,inactive,inactive,inactive,inactive,inactive,–,inactive,–,inactive,–,–,–,inactive,inactive,inactive
CCCC[P+](CC)(CCCC)CCCC (tested in a mixture with another compound),inactive,inactive,inactive,inactive,–,inactive,inactive,inactive,–,–,–,inactive,–,–,inactive,inactive,inactive,–,inactive,inactive
FC(F)OC(F)(F)C(F)Cl (stereo unspecified),inactive,inactive,inactive,inactive,inactive,–,inactive,inactive,inactive,inactive,–,inactive,–,inactive,inactive,inactive,inactive,inactive,inactive,–
Cc1ccccc1,inactive,inactive,inactive,inactive,inactive,–,inactive,inactive,inactive,inactive,–,inactive,–,inactive,inactive,inactive,inactive,inactive,inactive,–
C=CCOC(=O)C(C)(C)OC(=O)c1cc(-n2c(=O)cc(C(F)(F)F)n(C)c2=O)ccc1Cl,inactive,inactive,inactive,inactive,inactive,–,inactive,inactive,–,inactive,–,inactive,–,–,–,–,–,inactive,inactive,–
